Screening results: PubChem BioAssay, National Center for Advancing Translational Sciences (NCATS)
DNA Pol III inh: DNA polymerase III holoenzyme inhibition; reconstituted DNA polymerase III holoenzyme replication, biochemical; Potency, µM (highest dose often 57.1 µM), for inactives: at the highest dose activity change, negative = inhibition; actives 0.25% (n = 71,000); AID 603; further: potency means the concentration at half of the fitted maximal effect; on the % scale 0 is the no-effect control and ±100 the full control effect
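Reconstituted *E. coli* holoenzyme (0.35 nM Pol III, 1 nM beta, 154 nM SSB, 2 nM primase) was preincubated with compound for 15 min at RT. Synthesis on 1.4 nM ssM13Gori ran 35 min, then was stopped with PicoGreen/EDTA and read as dsDNA fluorescence.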
BRCT inh green: blocks human BRCA1 BRCT binding to phosphopeptide, green readout. P38398. BRCA1 BRCT-phosphopeptide binding, green fluorescence polarization. actives 0.05% (n = 75,000). Potency, µM (top dose mostly 76.9 µM), without a hit: at the highest dose activity change, negative = inhibition, hits mostly inhibitors;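 further: potency means the concentration at half of the fitted maximal effect; plate controls were peptide without protein for full effect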
Target sequence (P38398 whole entry, looked up): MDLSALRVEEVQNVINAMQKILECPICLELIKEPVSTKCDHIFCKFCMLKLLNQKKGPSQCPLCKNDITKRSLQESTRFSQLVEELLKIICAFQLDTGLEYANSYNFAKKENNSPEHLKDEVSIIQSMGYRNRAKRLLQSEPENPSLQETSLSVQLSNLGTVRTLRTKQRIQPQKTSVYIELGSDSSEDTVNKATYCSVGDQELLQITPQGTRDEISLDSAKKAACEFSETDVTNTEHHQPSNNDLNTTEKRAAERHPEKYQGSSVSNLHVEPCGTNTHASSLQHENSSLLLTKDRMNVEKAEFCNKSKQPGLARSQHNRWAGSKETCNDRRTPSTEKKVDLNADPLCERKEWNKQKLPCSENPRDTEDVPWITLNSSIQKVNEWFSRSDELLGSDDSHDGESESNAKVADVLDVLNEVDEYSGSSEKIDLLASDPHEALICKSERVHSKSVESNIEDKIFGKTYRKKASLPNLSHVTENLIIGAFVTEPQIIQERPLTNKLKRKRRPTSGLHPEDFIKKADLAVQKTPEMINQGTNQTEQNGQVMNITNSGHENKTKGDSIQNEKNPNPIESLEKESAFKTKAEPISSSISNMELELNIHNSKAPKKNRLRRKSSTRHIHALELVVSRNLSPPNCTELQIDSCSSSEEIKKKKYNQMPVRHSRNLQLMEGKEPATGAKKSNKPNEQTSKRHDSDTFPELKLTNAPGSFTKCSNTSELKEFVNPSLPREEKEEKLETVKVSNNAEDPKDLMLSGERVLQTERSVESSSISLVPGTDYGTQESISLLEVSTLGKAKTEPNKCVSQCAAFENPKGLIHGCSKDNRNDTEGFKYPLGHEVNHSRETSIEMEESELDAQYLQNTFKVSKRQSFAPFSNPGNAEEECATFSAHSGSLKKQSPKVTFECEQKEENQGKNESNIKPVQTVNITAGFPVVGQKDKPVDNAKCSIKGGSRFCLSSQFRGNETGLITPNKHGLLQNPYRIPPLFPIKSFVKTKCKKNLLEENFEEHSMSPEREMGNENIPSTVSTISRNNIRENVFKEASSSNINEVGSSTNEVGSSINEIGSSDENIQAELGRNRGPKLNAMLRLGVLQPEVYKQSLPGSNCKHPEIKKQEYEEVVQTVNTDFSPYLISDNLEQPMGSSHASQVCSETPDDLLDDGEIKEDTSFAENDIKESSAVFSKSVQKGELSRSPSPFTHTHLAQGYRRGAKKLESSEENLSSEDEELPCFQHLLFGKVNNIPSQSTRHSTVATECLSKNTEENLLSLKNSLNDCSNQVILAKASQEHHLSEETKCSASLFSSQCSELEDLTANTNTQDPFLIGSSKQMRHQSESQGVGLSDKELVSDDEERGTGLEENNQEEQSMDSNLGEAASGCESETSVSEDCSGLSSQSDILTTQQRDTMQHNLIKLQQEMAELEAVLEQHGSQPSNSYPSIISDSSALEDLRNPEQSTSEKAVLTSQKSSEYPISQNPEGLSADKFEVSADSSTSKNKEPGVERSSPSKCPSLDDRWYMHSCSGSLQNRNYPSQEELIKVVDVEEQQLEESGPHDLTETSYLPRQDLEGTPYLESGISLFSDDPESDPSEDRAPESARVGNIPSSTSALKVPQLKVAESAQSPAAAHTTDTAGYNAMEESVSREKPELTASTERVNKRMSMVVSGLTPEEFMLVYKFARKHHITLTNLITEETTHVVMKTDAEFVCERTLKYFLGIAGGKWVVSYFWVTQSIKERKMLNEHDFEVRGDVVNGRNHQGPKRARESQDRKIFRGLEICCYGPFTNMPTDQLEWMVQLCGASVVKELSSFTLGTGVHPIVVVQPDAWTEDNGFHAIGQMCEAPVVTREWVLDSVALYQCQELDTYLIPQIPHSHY
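Compounds were incubated for 12 min at room temperature with a complex of 100 nM fluorescein-tagged pBACH1 decapeptide and 250 nM His-tagged BRCT protein. Buffer was phosphate pH 7.3 with EDTA, DTT and Tween 20. Disruption of binding lowers the polarization signal.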
YjeE inh: YjeE (TsaE) inhibition, E. coli; P0AF67; purified YjeE enzyme, qHTS inhibition assay; Potency, µM; actives 0.05% (n = 71,000); AID 605
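Fluorescence polarization of a BODIPY Texas Red–ADP probe (2 uM) bound to purified YjeE (10 uM) was read after 15 min room-temperature incubation with compounds. Loss of polarization marks inhibitors; ADP serves as titrated control.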
TSHR agonist: agonists of human thyroid stimulating hormone receptor. actives 0.48% (n = 73,000). Potency, µM (titrated, usually from 57.1 µM), without a hit: at the highest dose activation, actives largely listed as activators. HEK293-CNG-TSHR cells (CNG channel as cAMP sensor), membrane potential dye, cAMP; active means well fitted activation curve with a large enough effect in the main read-out, with a control signal flat, not every such curve was filed as active; inconclusive means small, poorly fitted or top-dose-only effect, or a change in a side signal; inactive means no such curve, though single readings can be large or run the other way; % of control where 0% means no effect;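 further: the control signal comes from parental cells without the receptor; potency means the concentration at half of the fitted maximal effect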
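HEK 293 cells stably expressing TSHR and a cAMP-gated CNG channel; parental CNG-only cells as counterscreen. Cells preloaded 60 min with membrane potential dye plus 100 uM RO 20-1724, then compound 30 min; fluorescence read at 590 nm.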
HEK293 cAMP ctrl: raises cAMP in parental HEK293 cells, TSHR agonist counter-screen. parental HEK293 CNG cAMP sensor, membrane potential fluorescence. Potency, µM (highest dose often 57.1 µM), for the others: at the highest dose activation, actives largely listed as activators. actives 2.5% (n = 73,000); further: potency means the concentration at half of the fitted maximal effect; % of control where 0% means no effect; nearly all actives have a fitted effect of over 55% in size
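Parental HEK 293 cells stably expressing a cAMP-gated CNG channel were loaded with membrane potential dye containing 100 uM RO 20-1724 for 60 min. Compound added for 30 min; depolarization read as fluorescence intensity at 590 nm.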
BRCT PPI red: BRCT-phosphoprotein interaction inhibition (red fluorophore). actives 0.03% (n = 75,000). AID 892. BRCT-phosphopeptide binding, red fluorescence polarization. Potency, µM (titrated, usually from 76.9 µM), for inactives: at the highest dose activity change, negative = inhibition, actives largely listed as inhibitors; further: on the % scale 0 is the no-effect control and ±100 the full control effect
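Fluorescence polarization: 100 nM His-tagged BRCA1 BRCT with 100 nM TAMRA-labelled phospho-BACH1 decapeptide, phosphate buffer pH 7.3 with 150 mM NaCl, DTT, 0.01% Tween 20; 12 min RT. Binding inhibition seen as FP decrease.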
An asterisk follows results filed as active; [ ] = another dose, or the depositor's remark. A selection: hits, their analogues and other compounds. The true share with any hit is near 3.2%. Unless noted, the call rests on the fitted dose curve; in most records, active means well fitted curve in the direction sought with a large enough effect; inconclusive means small, poorly fitted or top-dose-only effect, or another doubt; inactive means no such curve, though single readings can be large; an effect the other way counts as inactive or inconclusive.

COc1ccc2[nH]c(C(=O)c3ccccc3)cc2c1 was read as DNA Pol III inh -11.3%, BRCT inh green -1.3%, YjeE inh inactive, TSHR agonist inconclusive, HEK293 cAMP ctrl 7.94µM* and BRCT PPI red -0.4%.
Screening O=C(c1ccco1)N1CCCC(c2nc(-c3ccc(S(=O)(=O)NCc4ccccc4)cc3)no2)C1 (configuration not stated) returned DNA Pol III inh -0.5%, BRCT inh green 1.6%, YjeE inh inactive, TSHR agonist inconclusive, HEK293 cAMP ctrl 25.1µM* and BRCT PPI red 0.3%.
For CC(C)CC(c1nnnn1Cc1ccco1)N1CCN(c2cccc(Cl)c2)CC1 (configuration not stated) the results were DNA Pol III inh 0.7%, BRCT inh green -2.8%, YjeE inh inactive, TSHR agonist inconclusive, HEK293 cAMP ctrl 10µM* and BRCT PPI red -0.5%.
`Cc1ccc(N(CC(O)CN2CCOCC2)S(=O)(=O)c2ccc3ccccc3c2)cc1` (configuration not stated) gave DNA Pol III inh 4.3%, BRCT inh green -2.1%, YjeE inh inactive, TSHR agonist 22.5%, HEK293 cAMP ctrl 27.2% and BRCT PPI red 0.7%.
Screening CCOC(=O)N1CCN(Cc2ccccc2F)CC1 returned DNA Pol III inh 2.8%, BRCT inh green -0.7%, YjeE inh inactive, TSHR agonist -3.8%, HEK293 cAMP ctrl -1.0% and BRCT PPI red 0.6%.
c1ccc2sc(N3CCN(Cc4nnnn4CC4CCCO4)CC3)nc2c1 (configuration not stated) was read as DNA Pol III inh -4.9%, BRCT inh green -2.1%, YjeE inh inactive, TSHR agonist inconclusive, HEK293 cAMP ctrl 25.1µM* and BRCT PPI red -1.8%.
For C=CCn1c(SCC(=O)Nc2cc(C)c(Cl)cc2OC)nnc1-c1ccco1 the results were DNA Pol III inh 0.0%, BRCT inh green 3.1%, YjeE inh inactive, TSHR agonist inconclusive, HEK293 cAMP ctrl 25.1µM* and BRCT PPI red 0.3%.
Screening Fc1ccccc1COc1cccc(/C=N/n2cnnc2)c1 returned DNA Pol III inh -5.3%, BRCT inh green -5.9%, YjeE inh inactive, TSHR agonist inconclusive, HEK293 cAMP ctrl 31.6µM* and BRCT PPI red -0.6%.
Screening COc1cccc(C2CC(c3cccc(Br)c3)n3ncnc3N2)c1 (configuration not stated) returned DNA Pol III inh 2.2%, BRCT inh green -0.8%, YjeE inh inactive, TSHR agonist 13.5%, HEK293 cAMP ctrl 14.1% and BRCT PPI red -0.8%.
COC(=O)c1ccc(NC(=O)c2ccc(N(C)S(C)(=O)=O)cc2)cc1 was read as DNA Pol III inh 3.0%, BRCT inh green -1.3%, YjeE inh inactive, HEK293 cAMP ctrl 12.2% and BRCT PPI red -0.3%.
Screening CC1(C)CC(=O)C2=C(C1)NC(SCC(=O)Nc1ccccc1)=C(C#N)C2c1ccco1 (configuration not stated) returned DNA Pol III inh 5.9%, BRCT inh green -1.1%, YjeE inh inactive, TSHR agonist inconclusive, HEK293 cAMP ctrl 15.8µM* and BRCT PPI red 0.2%.
Screening CC1=C(C(=O)OCc2ccccc2)C(C2CCCCC2)NC(=O)N1CCCCCC(=O)O (configuration not stated) returned DNA Pol III inh -7.6%, BRCT inh green 1.3%, YjeE inh inactive, TSHR agonist inconclusive, HEK293 cAMP ctrl inconclusive and BRCT PPI red -0.2%.
CCCC[C@H]1C[C@@H]1[C@@H]1N(C(C)=O)[C@H](c2cccc(OC)c2)CC12CC2 was read as DNA Pol III inh -3.3%, BRCT inh green 1.0%, YjeE inh inactive, TSHR agonist inconclusive, HEK293 cAMP ctrl 20µM* and BRCT PPI red -1.4%.
Screening CCCCCCSc1cc(C)nc2ncnn12 returned DNA Pol III inh -4.2%, BRCT inh green 0.0%, YjeE inh inactive, TSHR agonist 15.9%, HEK293 cAMP ctrl 10.2% and BRCT PPI red -0.9%.
For COC(=O)c1ccccc1NC(=O)CN1CCN(C23CC4CC(CC(C4)C2)C3)CC1 the results were DNA Pol III inh -2.0%, BRCT inh green -1.1%, YjeE inh inactive, TSHR agonist inconclusive, HEK293 cAMP ctrl 7.94µM* and BRCT PPI red 0.5%.
Screening CCC(C)(C)NC(=O)C(c1ccncc1)N(Cc1cccs1)C(=O)Cn1nnc2ccccc21 (configuration not stated) returned DNA Pol III inh -3.4%, BRCT inh green 0.2%, YjeE inh inactive, TSHR agonist inconclusive, HEK293 cAMP ctrl 20µM* and BRCT PPI red -1.2%.
`COc1ccc(CCNc2oc(Cc3cccc4ccccc34)nc2C#N)cc1OC` gave DNA Pol III inh 2.7%, BRCT inh green 3.0%, YjeE inh inactive, TSHR agonist 20µM*, HEK293 cAMP ctrl 22.7% and BRCT PPI red -0.2%.
Screening COc1ccc(Cn2nnnc2C(CC(C)C)N2CCN(c3ccccc3)CC2)cc1 (configuration not stated) returned DNA Pol III inh -9.8%, BRCT inh green -1.4%, YjeE inh inactive, TSHR agonist inconclusive, HEK293 cAMP ctrl inconclusive and BRCT PPI red -1.1%.
Screening CCCC(c1nnnn1C1CCCCC1)N1CCN(C2CCCC2)CC1 (configuration not stated) returned DNA Pol III inh 0.8%, BRCT inh green -0.5%, YjeE inh inactive, TSHR agonist inconclusive, HEK293 cAMP ctrl 15.8µM* and BRCT PPI red 1.8%.
`O=S(=O)(c1ccccc1)c1nc(-c2ccco2)oc1NCc1ccco1` gave DNA Pol III inh -2.2%, BRCT inh green 0.1%, YjeE inh inactive, TSHR agonist 17.8%, HEK293 cAMP ctrl 15.9% and BRCT PPI red -1.4%.
Screening CC(C)CCNC(=O)C1CCN(S(=O)(=O)c2ccc3c(c2)CCC(=O)N3)CC1 returned DNA Pol III inh -1.6%, BRCT inh green -0.6%, YjeE inh inactive, TSHR agonist inconclusive, HEK293 cAMP ctrl 6.31µM* and BRCT PPI red 0.7%.
Screening CCOc1ccc(NC(=O)CSc2nnc(Cc3cccn3C)n2-c2ccc(F)cc2)cc1 returned DNA Pol III inh 2.6%, BRCT inh green -1.6%, YjeE inh inactive, TSHR agonist 1.3%, HEK293 cAMP ctrl -3.7% and BRCT PPI red -0.1%.
Cc1cc(/C=N/n2cnnc2)c(C)n1-c1ccc(OCc2ccccc2F)cc1 was read as DNA Pol III inh -3.1%[11.4 µM], BRCT inh green -0.3%, YjeE inh inactive, TSHR agonist inconclusive, HEK293 cAMP ctrl inconclusive and BRCT PPI red 1.1%.
`C=CCN1C2CCCC1CC(NC(=O)Nc1cccc(C(C)=O)c1)C2` (configuration not stated) gave DNA Pol III inh -4.9%, BRCT inh green 0.2%, YjeE inh inactive, TSHR agonist -0.2%, HEK293 cAMP ctrl -3.1% and BRCT PPI red -0.2%.
Screening COc1ccccc1NC(=O)CSc1nnnn1-c1ccc2c(c1)OCO2 returned DNA Pol III inh -2.2%, BRCT inh green -0.9%, YjeE inh inactive, TSHR agonist 18.2%, HEK293 cAMP ctrl 9.4% and BRCT PPI red -0.1%.
